From PubChem BioAssay AID1159580 (chemical genetic matrix, 2015)
The campaign covered roughly 5,500 compounds. About 2,000 (36%) were called active. Not shown: some 18% with an inconclusive outcome. No stated cut-off is given here; in the data, active means normalized growth mostly below about 0.91 (no sharp cut-off); inconclusive means no clear call, values can overlap the other calls; inactive means mostly above about 0.92. This is one part of the list.

Assay: chemical genetic growth profiling, strain panel (AID 1159580);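 further: tested at 20 µM; growth read once vehicle control cultures reached saturation at 30 °C; 1 = growth at the plate median or of vehicle wells; lower values mean less growth of the strain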
Details: growth OD

Measured: normalized growth

Cc1c(C(N)=O)cc([N+](=O)[O-])cc1[N+](=O)[O-]
inactive: S. cerevisiae deletion strains, locus YJR066W, strain TOR1, hits give low values 0.991 | S. cerevisiae deletion strains, locus YKL009W, strain mrt4, hits give low values 0.972 | S. cerevisiae deletion strains, locus YKL068W, hits give low values 0.982 | S. cerevisiae deletion strains, locus YKL085W, strain MDH1 (second series), hits give low values 1.02 | S. cerevisiae deletion strains, locus YKL085W, strain MDH1, hits give low values 1.02 | S. cerevisiae deletion strains, locus YKL160W, strain elf1, hits give low values 0.988 | S. cerevisiae deletion strains, locus YKL190W, strain CNB1, hits give low values 0.996 | S. cerevisiae deletion strains, locus YKR001C, strain vps1, hits give low values 0.993 | S. cerevisiae deletion strains, locus YKR026C, strain gcn3, hits give low values 1.02 | S. cerevisiae deletion strains, locus YKR091W, strain srl3, hits give low values 1.02 | S. cerevisiae deletion strains, locus YLL001W, strain dnm1, hits give low values 1.02 | S. cerevisiae deletion strains, locus YLL026W, hits give low values 1.02 | S. cerevisiae deletion strains, locus YLL041C, strain sdh2, hits give low values 1.02 | S. cerevisiae deletion strains, locus YLR027C, strain aat2, hits give low values 1.01 | S. cerevisiae deletion strains, locus YLR039C, strain RIC1, hits give low values 0.988 | S. cerevisiae deletion strains, locus YLR058C, strain SHM2, hits give low values 0.99 | S. cerevisiae deletion strains, locus YLR102C, strain apc9, hits give low values 0.97 | S. cerevisiae deletion strains, locus YLR113W, strain HOG1, hits give low values 1.07 | S. cerevisiae deletion strains, locus YLR221C, strain rsa3, hits give low values 1.03 | S. cerevisiae deletion strains, locus YLR258W, strain gsy2, hits give low values 1.04 | S. cerevisiae deletion strains, locus YLR262C, strain YPT6 (second series), hits give low values 1.02 | S. cerevisiae deletion strains, locus YLR262C, strain YPT6, hits give low values 1.01 | S. cerevisiae deletion strains, locus YLR268W, strain sec22, hits give low values 0.979 | S. cerevisiae deletion strains, locus YLR320W, strain mms22, hits give low values 1.05 | S. cerevisiae deletion strains, locus YLR330W, strain CHS5, hits give low values 0.994 | S. cerevisiae deletion strains, locus YLR342W, strain FKS1 (second series), hits give low values 0.984 | S. cerevisiae deletion strains, locus YLR342W, strain FKS1, hits give low values 1.02 | S. cerevisiae deletion strains, locus YLR357W, strain rsc2, hits give low values 0.999 | S. cerevisiae deletion strains, locus YLR370C, strain arc18, hits give low values 1.04 | S. cerevisiae deletion strains, locus YLR371W, strain rom2, hits give low values 0.963 | S. cerevisiae deletion strains, locus YLR384C, strain iki3, hits give low values 1.03 | S. cerevisiae deletion strains, locus YLR418C, strain cdc73, hits give low values 0.972 | S. cerevisiae deletion strains, locus YML016C, strain PPZ1, hits give low values 0.989 | S. cerevisiae deletion strains, locus YML032C, strain rad52, hits give low values 0.978 | S. cerevisiae deletion strains, locus YML120C, strain ndi1, hits give low values 1.03 | S. cerevisiae deletion strains, locus YML124C, strain tub3, hits give low values 0.979 | S. cerevisiae deletion strains, locus YMR058W, strain fet3, hits give low values 1.01 | S. cerevisiae deletion strains, locus YMR078C, strain ctf18, hits give low values 0.976 | S. cerevisiae deletion strains, locus YMR125W, strain sto1, hits give low values 0.962 | S. cerevisiae deletion strains, locus YMR129W, hits give low values 1.02 | S. cerevisiae deletion strains, locus YMR205C, strain PFK2, hits give low values 1 | S. cerevisiae deletion strains, locus YMR223W, strain ubp8, hits give low values 0.98 | S. cerevisiae deletion strains, locus YMR231W, strain pep5, hits give low values 1.03 | S. cerevisiae deletion strains, locus YMR263W, strain SAP30, hits give low values 0.997 | S. cerevisiae deletion strains, locus YMR307W, strain GAS1, hits give low values 1.02 | S. cerevisiae deletion strains, locus YNL067W, strain RPL9B, hits give low values 1.01 | S. cerevisiae deletion strains, locus YNL071W, strain lat1, hits give low values 1.02 | S. cerevisiae deletion strains, locus YNL128W, strain TEP1, hits give low values 0.965 | S. cerevisiae deletion strains, locus YNL183C, strain NPR1, hits give low values 0.98 | S. cerevisiae deletion strains, locus YNL209W, strain ssb2, hits give low values 1.02 | S. cerevisiae deletion strains, locus YNL233W, strain BNI4, hits give low values 1.01 | S. cerevisiae deletion strains, locus YNL248C, strain rpa49, hits give low values 0.923 | S. cerevisiae deletion strains, locus YNL250W, strain rad50, hits give low values 0.985 | S. cerevisiae deletion strains, locus YNL271C, strain bni1, hits give low values 0.97 | S. cerevisiae deletion strains, locus YNL298W, strain CLA4, hits give low values 0.975 | S. cerevisiae deletion strains, locus YNL307C, strain MCK1, hits give low values 0.978 | S. cerevisiae deletion strains, locus YNL322C, strain KRE1 (second series), hits give low values 1.03 | S. cerevisiae deletion strains, locus YNL322C, strain KRE1, hits give low values 0.991 | S. cerevisiae deletion strains, locus YNR049C, strain mso1, hits give low values 1.02 | S. cerevisiae deletion strains, locus YNR052C, strain pop2, hits give low values 0.966 | S. cerevisiae deletion strains, locus YOL006C, strain TOP1, hits give low values 0.984 | S. cerevisiae deletion strains, locus YOL012C, strain htz1 0.838 | S. cerevisiae deletion strains, locus YOL147C, strain pex11, hits give low values 0.978 | S. cerevisiae deletion strains, locus YOR001W, strain rrp6, hits give low values 1.03 | S. cerevisiae deletion strains, locus YOR061W, strain CKA2, hits give low values 0.99 | S. cerevisiae deletion strains, locus YOR069W, strain VPS5, hits give low values 0.981 | S. cerevisiae deletion strains, locus YOR070C, strain gyp1, hits give low values 1.02 | S. cerevisiae deletion strains, locus YOR080W, strain dia2, hits give low values 1.03 | S. cerevisiae deletion strains, locus YOR083W, strain WHI5, hits give low values 0.985 | S. cerevisiae deletion strains, locus YOR106W, strain vam3, hits give low values 0.981 | S. cerevisiae deletion strains, locus YOR136W, strain idh2, hits give low values 0.976 | S. cerevisiae deletion strains, locus YOR144C, strain elg1, hits give low values 0.978 | S. cerevisiae deletion strains, locus YOR184W, strain ser1, hits give low values 0.986 | S. cerevisiae deletion strains, locus YOR231W, strain MKK1, hits give low values 1.05 | S. cerevisiae deletion strains, locus YOR265W, strain rbl2, hits give low values 1.01 | S. cerevisiae deletion strains, locus YOR270C, strain vph1, hits give low values 1.01 | S. cerevisiae deletion strains, locus YOR290C, strain snf2, hits give low values 1.03 | S. cerevisiae deletion strains, locus YOR316C, strain cot1, hits give low values 0.965 | S. cerevisiae deletion strains, locus YPL051W, strain arl3, hits give low values 1.01 | S. cerevisiae deletion strains, locus YPL078C, strain atp4, hits give low values 0.974 | S. cerevisiae deletion strains, locus YPL106C, strain sse1, hits give low values 1.06 | S. cerevisiae deletion strains, locus YPL240C, strain hsp82, hits give low values 1.02 | S. cerevisiae deletion strains, locus YPL241C, strain CIN2, hits give low values 0.991 | S. cerevisiae deletion strains, locus YPL256C, strain CLN2, hits give low values 1.05 | S. cerevisiae deletion strains, locus YPR119W, strain clb2, hits give low values 0.982 | S. cerevisiae deletion strains, locus YPR141C, strain kar3, hits give low values 0.974 | S. cerevisiae deletion strains, locus YPR163C, strain tif3, hits give low values 0.975 | S. cerevisiae deletion strains, locus YPR167C, strain met16, hits give low values 0.981 | S. cerevisiae deletion strains, strain wtn01, hits give low values 0.971 | S. cerevisiae strains, strain wild type, hits give low values 0.996
